# In the supplement of paper PMC7595190:
# A number with no mark means an inactive call.
# Tests used:
# Test in all cases: CellTox Green cytotoxicity fluorescence relative to DMSO vehicle (fold of vehicle RFU); higher = more cell death (loss of membrane integrity), active = 2 or more
# [1] = test system: CMK
# Method in brief: (§1)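 MV4-11, CMK and Kasumi-1 cells were plated in 96-well black optical-bottom plates at 4.0 × 10^4 cells per well, and CellTox Green reagent was added at the time of seeding. Single compounds from the Selleckchem apoptosis library were diluted in DMSO and added at final concentrations of 0.01, 0.1 and 1 µM, with 0.1% DMSO as vehicle. Plates were kept at 37 °C and 5% CO2 and read at 24, 48 and 72 h (Ex 485 nm, Em 520 nm). Cytotoxicity reflects loss of membrane integrity and is given as fluorescence relative to the DMSO vehicle, expressed as fold.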
# [2] = test system: Kasumi-1
# Method in brief: as §1
# [3] = test system: MV4-11
# Method in brief: as §1
SMILES,"CellTox Green cytotoxicity fluorescence ([1]; 0.01 µM, 24 h)","CellTox Green cytotoxicity fluorescence ([1]; 0.01 µM, 48 h)","CellTox Green cytotoxicity fluorescence ([1]; 0.01 µM, 72 h)","CellTox Green cytotoxicity fluorescence ([1]; 0.1 µM, 24 h)","CellTox Green cytotoxicity fluorescence ([1]; 0.1 µM, 48 h)","CellTox Green cytotoxicity fluorescence ([1]; 0.1 µM, 72 h)","CellTox Green cytotoxicity fluorescence ([1]; 1 µM, 24 h)","CellTox Green cytotoxicity fluorescence ([1]; 1 µM, 48 h)","CellTox Green cytotoxicity fluorescence ([1]; 1 µM, 72 h)","CellTox Green cytotoxicity fluorescence ([2]; 0.01 µM, 24 h)","CellTox Green cytotoxicity fluorescence ([2]; 0.01 µM, 48 h)","CellTox Green cytotoxicity fluorescence ([2]; 0.01 µM, 72 h)","CellTox Green cytotoxicity fluorescence ([2]; 0.1 µM, 24 h)","CellTox Green cytotoxicity fluorescence ([2]; 0.1 µM, 48 h)","CellTox Green cytotoxicity fluorescence ([2]; 0.1 µM, 72 h)","CellTox Green cytotoxicity fluorescence ([2]; 1 µM, 24 h)","CellTox Green cytotoxicity fluorescence ([2]; 1 µM, 48 h)","CellTox Green cytotoxicity fluorescence ([2]; 1 µM, 72 h)","CellTox Green cytotoxicity fluorescence ([3]; 0.01 µM, 24 h)","CellTox Green cytotoxicity fluorescence ([3]; 0.01 µM, 48 h)","CellTox Green cytotoxicity fluorescence ([3]; 0.01 µM, 72 h)","CellTox Green cytotoxicity fluorescence ([3]; 0.1 µM, 24 h)","CellTox Green cytotoxicity fluorescence ([3]; 0.1 µM, 48 h)","CellTox Green cytotoxicity fluorescence ([3]; 0.1 µM, 72 h)","CellTox Green cytotoxicity fluorescence ([3]; 1 µM, 24 h)","CellTox Green cytotoxicity fluorescence ([3]; 1 µM, 48 h)","CellTox Green cytotoxicity fluorescence ([3]; 1 µM, 72 h)"
C/C(=N\NC(=O)c1cccc(S(=O)(=O)N2CCOCC2)c1)c1cc(Cl)ccc1O,0.984,0.991,1.04,0.936,0.956,0.969,0.942,0.907,0.774,0.938,0.949,0.96,0.974,0.986,0.968,0.937,1.02,1.05,,,,,,,,,
CCOc1cc(C(C)(C)C)ccc1C1=N[C@@](C)(c2ccc(Cl)cc2)[C@@](C)(c2ccc(Cl)cc2)N1C(=O)N1CCN(CCCS(C)(=O)=O)CC1,0.987,0.993,1.01,0.995,0.996,1,1.02,1.05,1.02,0.977,0.992,1.01,0.987,0.969,0.96,1.03,1.03,1.03,0.993,1.01,1.01,1.03,1.07,1.13,1.07,1.63,2.02 (active)
C=CC(=O)N1CCN(C(=O)CNc2cc(I)c(Cl)cc2O)CC1 [K-Ras(G12C) inhibitor 12],1.01,0.986,0.963,0.999,0.997,0.992,0.992,1,1.02,0.989,1.01,1,1.01,0.982,0.979,0.995,0.964,0.958,0.959,0.976,0.971,0.991,0.991,1.01,0.993,0.996,1.03
CC(C)c1ccccc1Cc1cc(C(=O)Nc2ccc(S(=O)(=O)c3ccccc3C(C)(C)C)cc2)c(O)c(O)c1O,0.947,0.942,0.932,0.932,0.922,0.947,0.924,1.51,1.6,0.977,0.911,0.915,0.951,0.94,0.932,0.94,0.909,0.919,0.952,0.952,0.957,0.956,0.944,0.945,0.933,1.16,1.84
COc1ccc(C2=N[C@@H](c3ccc(Cl)cc3)[C@@H](c3ccc(Cl)cc3)N2C(=O)N2CCNC(=O)C2)c(OC(C)C)c1 [Nutlin-3],0.981,0.982,0.971,1,1.01,1.03,1.02,1.01,1.03,1.02,1.01,0.998,0.977,0.977,0.959,1.01,1.01,1.05,0.981,1,0.995,0.991,0.999,1.03,1.01,1.24,1.46
CCC(CC)n1ccc2c(C(=O)NCc3c(C)cc(C)[nH]c3=O)cc(C#N)cc21,0.768,0.767,0.8,,,,,,,,,,0.942,0.956,0.925,1.01,0.971,0.978,0.856,0.857,0.869,,,,,,
CCCCNc1ncc2c(-c3ccc(CN4CCN(C)CC4)cc3)cn([C@H]3CC[C@H](O)CC3)c2n1,0.987,0.978,1,1.07,1.31,1.32,1.13,1.75,1.98,1.06,1.01,1.02,1.05,1.18,1.32,1.1,1.62,1.93,1.03,1.16,1.28,1.04,1.47,2.1 (active),1.08,1.7,2.22 (active)
